Test results taken from PubChem BioAssay (NCI).
The panel holds about 83,000 compounds, 20% with a hit somewhere; the sample as a whole holds those more often.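 In brief: 96-well plates, 48 h treatment, single concentration, percent growth endpoint.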 A number with no mark means an inactive call. Activity calls are given as the source filed them. The calls were made as follows: active = growth percent below 10; inactive = the rest.

These compounds were tested on HL-60(TB) leukemia (assay: NCI-60 one-dose screen, 48 h (100 = growth as untreated, 0 = no growth, -100 = all killed)). Conditions: 10 µM unless noted.

SMILES	growth
COC(=O)[C@]12CC[C@@H](C)[C@H](C)[C@@H]1C1=CC[C@@H]3[C@@]4(C)C=C(O)C(=O)[C@@]5(C)COC(=C54)C[C@@]3(C)[C@]1(C)CC2	-50% (active)
Cc1nc2sccn2c1-c1csc(Nc2ccccc2Cl)n1	19.2%
O=C(CCC(=O)N(CCO)CCO)N(CCO)CCO	89%
Nn1c(=O)c(=O)[nH]c2c(cnn2-c2ccccc2)c1=O	98.6%
CC(=O)[C@H]1CC[C@H]2[C@@H]3CC[C@@H]4CC=C(C=O)C[C@]4(C)[C@H]3CC[C@]12C	78.2%
CCCCCc1ccnc(CC(=O)c2ccc(OC)cc2)c1	110%
Cc1cc(C)n(C(=O)CSc2nc3sc4c(c3c(=O)n2-c2ccccc2)CCCCC4)n1	107%
Cc1ncc(C(=O)Nc2ccc(CN3CCN(C)CC3)c(C(F)(F)F)c2)cc1C#Cc1cnc(N)c2ncccc12	6.76% (active)
CCCCOc1ccc(/C=C2/SC(N3CCCC3)=NC2=O)cc1	98%
O=C(/C=C/c1ccc2c(c1)OCO2)c1c(O)c2ccccc2oc1=O	77.8%
Nc1ccc(S(=O)(=O)O)c2cc(S(=O)(=O)O)cc(O)c12	99.2%
CCOc1cc2ncc(C#N)c(Nc3ccc(F)c(Cl)c3)c2cc1NC(=O)/C=C/CN(C)C	-52.6% (active)
CCOC(=O)Nc1ccc(C(=O)/C=C/c2ccccc2)cc1	45.4%
Fc1ccc(NC(c2ccc(F)cc2)C2CCN(CCCCc3ccccc3)CC2)cc1 (centres undefined)	10.8%
